Assay outcomes from PubChem.
The list is not random: actives were taken first. Their share in the collection is about 5.9%.
FBPA coupling cs = counter-screen for Giardia aldolase inhibitors: coupling enzyme system; coupling enzyme system counterscreen, AmpLite Red fluorescence; activity change, negative = inhibition, % at 58.2 µM, hits read low; hit rate 0.67% among 290,000; in the data active = activity change below about -30%
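Compounds tested against the coupling enzymes alone at 57.5 uM final; readout was AmpLite Red fluorescence (525/598 nm) after 20 min at RT.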
RORgamma inh = blocks mouse ROR gamma transcriptional activity | P51450 | Potency, µM (highest dose often 53.6 µM), inactives show at the highest dose activity change, negative = inhibition, usual class: inhibitors | hit rate 5.4% among 310,000 | Drosophila S2 Gal4-RORgamma UAS-luciferase reporter, 20 h; also: potency is read from the fitted curve at half-maximal effect; nearly all actives have a fitted effect of over 60% in size
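Luciferase reporter read in Schneider cells carrying Gal4-RORγ (mouse) and UAS-Photinus luciferase; cells given compound 1 h before 700 uM copper sulfate induction, then incubated 20 h at ambient temperature.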
VP16 counter = counter-screen for ROR gamma inhibitors: Gal4-VP16 reporter. AID 2546. Potency, µM (titrated, usually from 53.6 µM), without a hit: top-dose activity, negative = inhibition, actives largely listed as inhibitors. hit rate 3.5% among 310,000. Drosophila S2 Gal4-VP16 UAS-luciferase, luminescence, 20 h;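 also: Gal4-VP16 expression switched on by copper sulfate through the metallothionein promoter; potency is read from the fitted curve at half-maximal effect; nearly all actives have a fitted effect of over 50% in size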
rTrxR1 inhibitor = rat TrxR1 inhibition. recombinant rTrxR1, NADPH fluorescence consumption, selenite substrate. Potency, µM (titrated, usually from 114 µM), for inactives: at the top dose activity change, negative = inhibition, most hits filed as inhibitors. hit rate 1% among 390,000. AID 588453; also: potency is read from the fitted curve at half-maximal effect; nearly all actives have a fitted effect of over 65% in size
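Rat TrxR1 (90 nM in the dispensed reagent) was pre-reduced with 400 uM NADPH for 5 min at room temperature, then incubated with compound for 15 min. After 400 uM selenite was added, NADPH fluorescence (Ex 340/Em 450 nm) was followed for 8 min.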
TrxR1 substrate = substrates of rat thioredoxin reductase 1; O89049; purified TrxR1 substrate turnover, NADPH consumption readout; Potency, µM (top dose mostly 114 µM), inactives show at the top dose activity change, negative = substrate turnover; hit rate 0.01% among 390,000; AID 588456; also: potency is read from the fitted curve at half-maximal effect; nearly all actives have a fitted effect of over 50% in size
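Rat TrxR1, dispensed at 90 nM, was prereduced with 400 uM NADPH (final) for 5 min at ~22 deg C, then incubated with compound 15 min before 400 uM selenite. A first-read NADPH fluorescence drop versus no-compound background flagged substrates.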
GALK inhibitor = inhibitors of human galactokinase. P51570. Purified GALK, Kinase-Glo residual ATP luminescence. Potency, µM (series often up to 57.5 µM), for inactives: at the top dose activity change, negative = inhibition, usual class: inhibitors. hit rate 0.007% among 270,000; also: potency is read from the fitted curve at half-maximal effect
Target sequence (P51570 whole entry, looked up): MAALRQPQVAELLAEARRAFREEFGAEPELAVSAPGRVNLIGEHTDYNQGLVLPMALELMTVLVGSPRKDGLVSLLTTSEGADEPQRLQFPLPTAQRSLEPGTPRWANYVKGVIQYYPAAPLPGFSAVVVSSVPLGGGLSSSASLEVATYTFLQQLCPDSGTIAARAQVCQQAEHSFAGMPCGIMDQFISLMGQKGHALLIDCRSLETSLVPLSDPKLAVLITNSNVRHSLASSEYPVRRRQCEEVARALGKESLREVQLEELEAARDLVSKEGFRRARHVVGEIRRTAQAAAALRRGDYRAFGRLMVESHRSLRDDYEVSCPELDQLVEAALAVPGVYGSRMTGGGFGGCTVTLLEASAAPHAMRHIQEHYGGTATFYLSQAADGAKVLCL
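Kinase-Glo Plus luminescence measured ATP left after a 1 h room-temperature reaction. The reaction used 5 nM GALK, 100 uM galactose and 35 uM ATP at pH 8.0 (20 mM HEPES, 5 mM MgCl2, 60 mM NaCl, 1 mM DTT, 0.01% BSA).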
The depositor's hits bear a star; ? = inconclusive; · = not tested or not shown; ! = not active in a repeat; [ ] = remark or other dose. Unless noted, calls follow the shape of the dose curve; as a rule, active = well fitted curve in the direction sought with a large enough effect; inconclusive = small, poorly fitted or top-dose-only effect, or another doubt; inactive = no such curve, though single readings can be large; an effect the other way counts as inactive or inconclusive. % is scaled to controls: 0 for no effect and ±100 for the full control effect.

SMILES	FBPA coupling cs	RORgamma inh	VP16 counter	rTrxR1 inhibitor	TrxR1 substrate	GALK inhibitor
COc1ccc(OC)c(N2C(=O)NC(=O)/C(=C/c3ccc([N+](=O)[O-])s3)C2=O)c1	-33.4*	25.9%	-3.5%[10 µM]	?	4.6%[57.1 µM]	-5.3%
COc1cc(N)c(Cl)cc1C(=O)N[C@@H]1CN2CCC1CC2	-2.6	7.9%	-0.2%	·	·	·
CCc1cccc(CC)c1NC1=NCCN1	1.8	8.9%	-3.8%	·	·	·
CCOC(=O)c1c(/N=C/c2c(O)n(-c3ccc(F)cc3)c(=S)[nH]c2=O)sc2c1CCCC2	-1.1	16.4%	1.7%	-10.6%	-12.9%	-1.2%
COc1ccc(OC)c(N2C(=O)CC(=O)NC2=O)c1	0.1	-12.7%	-2.0%	?	-3.0%	7.8%
CCNc1cc(N2CCN(C)CC2)ccc1[N+](=O)[O-]	-7.8	6.5%	3.9%[10 µM]	-5.4%	-14.5%	-1.5%
NC(N)=NOCC[C@H](N)C(=O)O	1.0	18.6%	0.8%	19.2%[57.1 µM]	7.9%[57.1 µM]	·
CN(C)c1ccc(C=C2C(=O)NC(=O)NC2=O)cc1	·	·	·	-7.9%[2.29 µM]	2.1%[57.1 µM]	·
C[N+]1(C)CCC(OC(=O)C(c2ccccc2)c2ccccc2)CC1	2.6	26.5%	-0.3%	21.9%[57.1 µM]	6.0%[57.1 µM]	·
CC(C)NC(=O)N1CC[C@@]2(CCCNC2)C1	2.0	-23.5%	3.0%	·	·	·
COC(=O)C1=C(c2ccc(F)cc2OCc2ccccc2)C[C@@H]2CC[C@H]1N2C(=O)NC1Cc2ccccc2C1	·	·	·	17.0%	3.5%[57.1 µM]	·
COc1ccc(NC(=O)C(=O)NNC(=O)C(C)Oc2ccc(Cl)cc2Cl)cc1 (configuration not stated)	18.3	5.01µM*	?	3.6%[57.1 µM]	-3.5%[57.1 µM]	9.4%
O=C1NC(=O)N(c2ccc3c(c2)OCO3)C(=O)/C1=C/c1cccs1	1.6	3.3%	?	44.7µM*	1.1%	-1.3%
C=CC(=O)OCC(CO)(COC(=O)C=C)COC(=O)C=C	·	4.47µM*	5.62µM*	·	·	·
CCCCCCCCn1sccc1=O	·	0.447µM*	0.631µM*	?	1.5%	·
O=C(Nc1ccc2c(c1)OCCO2)c1cccn(Cc2cccc(F)c2)c1=O	·	·	·	18.7%[57.1 µM]	-3.1%[57.1 µM]	·
N#CC(Br)Br	·	2.51µM*	1.2%	?	-5.5%	·
CC[C@@H](CO)NC(=O)[C@@H]1C=C2c3cccc4c3c(cn4C)C[C@H]2N(C)C1	-56.4*!	17.8µM*!	?	46.2%	11.4%[57.1 µM]	-1.7%
CCOC(=O)[C@]1(C#N)[C@@H]2C=CC(C(C)=O)=CN2[C@@H](C(N)=O)[C@@H]1c1ccsc1	-29.6	29.0%	20µM*	1.7%[57.1 µM]	8.8%[57.1 µM]	0.2%
CCCCN1C(=O)/C(=C/c2ccc(N3CCCCCC3)cc2)C(=O)NC1=S	-0.6	8.4%	0.7%	·	·	-1.9%
CCOC(=O)c1c(NS(=O)(=O)c2ccccc2)n(CCCOC)c2nc3ccccc3nc12	-39.1*	-1.8%	-10.2%	-33.4%	277.5%	-2.2%
COC(=O)CC1=C(C(=O)OC)C2(C(=O)Nc3c(C)cccc32)C(C#N)=C(N)O1 (configuration not stated)	-37.9*	-24.9%	?	10.6%	-3.8%[0.457 µM]	-1.0%
CN(C)c1c([N+](=O)[O-])cc(N2C(=O)C=CC2=O)cc1[N+](=O)[O-]	·	·	·	2.82µM*	0.4%	·
Cn1c(O)c(/C=C2/C=CC=N2)c(=O)[nH]c1=O	2.6	16.4%	-11.1%	-5.8%	-6.8%	4.5%
O=C(Nc1ccc2c(c1)OCO2)c1cccn(Cc2cccc(F)c2)c1=O	·	·	·	15.2%[57.1 µM]	-4.8%[57.1 µM]	·
SMILES	FBPA coupling cs	RORgamma inh	VP16 counter	rTrxR1 inhibitor	TrxR1 substrate	GALK inhibitor
O=c1cccc2n1CC1CC2CN2CCCC[C@H]12 (some centres not stated)	-1.5	9.8%	-3.4%	·	·	·
O=C1NC(=S)NC(=O)C1=Cc1ccc(OCC(=O)N2CCCC2)cc1	·	12.1%	-3.1%	5.62µM*	-3.3%	-7.0%
CCOc1ccc(N2C(=O)NC(=O)/C(=C\c3ccc(N4CCCCC4)o3)C2=O)cc1	3.4	?	-2.5%	-25.9%	-21.7%	-0.1%
CNC(=O)Oc1ccc(-c2cn3cc(C)ccc3n2)cc1	-19.4	2µM*	3.98µM*	9.9%	73.6%	6.0%
O=NN(CCCl)C(=O)NCCCl	2.9	29.0%	?	7.9%[57.1 µM]	5.1%[57.1 µM]	·
CCCCNC(=O)c1c(N)n(CCCOC)c2nc3ccccc3nc12	-39.1*	-27.4%	-11.0%	12.9%[57.1 µM]	108.3%[57.1 µM]	-5.0%
O=P(c1ccccc1)(c1ccccc1)N1CCCCC1	1.9	3.8%	3.8%	5.4%[57.1 µM]	5.7%[57.1 µM]	3.3%
COc1cc(/C=C2\C(=O)NC(=O)N(c3ccccc3)C2=O)cc(OC)c1O	-32.9*	-32.1%	-0.2%	25.1µM*	-15.3%	-2.2%
O=C1NC(=O)C(=Cc2ccc(OCCOc3ccc([N+](=O)[O-])cc3)cc2)C(=O)N1	3.8	8.8%	5.8%	35.5µM*	-4.7%	8.7%
Nc1nc2c(s1)CCCCCCCCCC2	-0.7	11.2µM*	6.3%	17.3%	1.8%	-0.5%
O=C(O)C1C2c3ccccc3C(=O)C1(C(=O)O)c1ccccc12 (configuration not stated)	·	·	·	5.0%[11.4 µM]	6.0%[11.4 µM]	·
CCC(COC(=O)NC)NC(=O)Oc1cccc(C)c1 (configuration not stated)	·	0.3%	-5.1%	-8.0%	-3.8%	-0.4%
COC(=O)C1C(c2ccccc2)C2C(=O)c3c(OC)cc(OC)cc3O[C@@]12c1ccc(OC)cc1 (some centres not stated)	0.1	4.1%[10 µM]	-10.1%[10 µM]	·	·	·
O=C1NC(=O)N(c2ccc3c(c2)OCO3)C(=O)/C1=C/c1ccsc1	-0.9	1.3%	-8.5%	35.5µM*	-12.2%	-0.1%
